Screening results (PubChem)
Pemphigus Ab inh: inhibitors of pemphigus antibody binding to DSG3, primary screen, biochemical, bead-based, flow cytometry, scFv-GFP; Desmoglein-3 (Homo sapiens), P32926; DSG3-coupled beads, scFv-anti-DSG3-GFP binding; stronger effect = lower value; binding (percent of control), % at 10 µM; 310,000 compounds, 0.48% hits; AID 588358, 2011;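 active means binding more than 3 SD below its plate's average and above zero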
GASC-1 inh: inhibitors of GASC-1 histone demethylase, primary screen, biochemical, fluorescence, DELFIA europium; AID 2099, 2009; GST-JMJD2C(1-420) H3K9me3 demethylation; 330,000 compounds, 0.069% hits; inhibition, % at 2.35 µM;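 active means more than half of a compound's replicate wells show inhibition beyond 50%, single wells judged on their own value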;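 further: signal counts dimethyl H3K9 product captured on neutravidin plate; 0% = median of DMSO wells and 100% = 0.3 times that DMSO median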
Target sequence (Q9H3R0 1-420 limits assumed): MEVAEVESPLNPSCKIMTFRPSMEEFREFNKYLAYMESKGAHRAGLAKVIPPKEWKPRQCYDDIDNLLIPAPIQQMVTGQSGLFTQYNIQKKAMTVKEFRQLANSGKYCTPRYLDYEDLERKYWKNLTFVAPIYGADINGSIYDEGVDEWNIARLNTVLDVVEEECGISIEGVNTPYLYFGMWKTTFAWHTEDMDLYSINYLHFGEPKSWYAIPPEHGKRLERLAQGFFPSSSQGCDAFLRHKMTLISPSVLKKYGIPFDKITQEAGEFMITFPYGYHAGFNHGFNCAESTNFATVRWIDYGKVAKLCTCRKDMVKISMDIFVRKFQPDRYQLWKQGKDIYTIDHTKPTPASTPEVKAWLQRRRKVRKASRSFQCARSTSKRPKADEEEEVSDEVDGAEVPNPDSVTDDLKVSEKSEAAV
GRK2 inh: compounds blocking aptamer binding on GRK2 – biochemical, human GRK2, bead flow cytometry, HTS, primary screen. FAM-aptamer displacement from GRK2. AID 488847, 2010. inhibition of aptamer binding, % at 10 µM. 330,000 compounds, 0.59% hits. Beta-adrenergic receptor kinase 1 (Homo sapiens), P25098;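 active means inhibition of aptamer binding above 40%, roughly 3 SD of noise, on plates passing a quality check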;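 further: median bead fluorescence of bound FAM aptamer so fluorescent compounds give negative values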
VLA-4 inh: inhibition in human VLA-4 binding assay, primary screen, VLA-4 allosteric modulator project, MLPCN library, flow cytometry, VLA-4 expressing cells; ligand binding flow cytometry; 330,000 compounds, 0.2% hits; inhibition, % (about 7 µM as worked out from the volumes in the protocol); in the data active means inhibition above about 50%
PREPL inhibitor: PREPL enzyme inhibitors, primary screen, biochemical, fluorescence polarization; Prolyl endopeptidase-like (Homo sapiens), Q4J6C6; recombinant PREPL, fluorescence polarization activity-based probe; inhibition, % at 5.96 µM; 320,000 compounds, 0.68% hits; AID 2751, 2010; in the data active means inhibition above about 43%;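 further: 0% = enzyme with DMSO and 100% = wells lacking enzyme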
GRK2 inh confirm: GRK2 aptamer-displacing inhibitors, retest, confirmation, biochemical, cherry pick 1, bead flow cytometry; shares compounds with GRK2 inh; bead-bound GRK2, FAM-aptamer displacement; aptamer displacement, % at 10 µM; 2,000 compounds, 4% hits;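 active means aptamer displacement above 40%, near three times the noise of non-fluorescent compounds, on plates passing quality checks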;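 further: negative values mostly reflect intrinsic compound fluorescence rather than true enhancement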
FAM quench CP1: quenches fluorescent RNA aptamer, GRK2 hit artifact | shares compounds with GRK2 inh | Carboxyfluorescein RNA aptamer on beads, flow cytometry quenching; stronger effect = lower value | fluorescence response (% of DMSO), % at 10 µM | 2,000 tested, under 10 active | AID 504580;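 active means compounds that quench the bead-bound fluorescent RNA probe, cutting fluorescence to under half of the solvent control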;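 further: counterscreen run without GRK2 so only probe quenching by compound is measured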
Starred values were filed as active, the others as inactive; x = no result given. Most compounds without a hit are left out; they make up all but 1.6% or so of the library.

SMILES	Pemphigus Ab inh	GASC-1 inh	GRK2 inh	VLA-4 inh	PREPL inhibitor	GRK2 inh confirm	FAM quench CP1
Cc1nc([N+](=O)[O-])cn1CC(=O)Nc1ccc(F)c(Cl)c1	109	-10	51*	2	-21	-1	95
COc1ccccc1NC(=O)Cc1csc(NC(=S)Nc2ccccc2)n1	107	-1	58*	3	-6	2	99
CC(CNC(=O)c1ccc2c(c1)OCO2)c1ccc([N+](=O)[O-])cc1 (stereo not drawn)	104	2	67*	-7	-5	-2	100
COc1ccc(C2(C)CC(C)(C)Nc3ccccc32)cc1 (stereo not drawn)	116	13	1	18	-5	x	x
O=c1ccc2cc(S(=O)(=O)N3CCOCC3)ccc2o1	116	-1	56*	-17	5	-5	101
O=C(CCS(=O)(=O)c1ccccc1)Nc1nncs1	105	21	54*	-2	18	6	101
CCOc1ccc(N(CC(=O)Nc2ccc(OC)cc2)S(=O)(=O)c2c(C)noc2C)cc1	105	6	0	4	-19	x	x
COc1ccc(OCCn2cc(/C=N/NC(=O)c3ccncc3)c3ccccc32)cc1	101	-14	2	-9	35	x	x
O=C(CCC(=O)N1CCN(c2ccccc2F)CC1)N1CCN(c2ccccc2)CC1	77*	-4	0	7	13	-2	99
C#CCOCCOCCOCCNc1nc(N2CCN(C(=O)CCCCCCCCCCNC(=O)[C@@H]([C@H](C)O)n3cc(C)nn3)CC2)nc(N2CCN(C(=O)CCCCCCCCCCNC(=O)[C@@H]([C@H](C)O)n3cc(C)nn3)CC2)n1	x	-14	52*	-14	8	5	102
Cc1ccc(C(=O)Nc2cccc(C(=O)NCc3ccccc3)c2)cc1	116	5	0	13	-17	2	102
CCOCCCNC(=O)C(NC(=O)c1ccccc1O)c1ccc(C)cc1 (stereo not drawn)	101	-1	0	21	19	x	x
COc1ccc(CCNC(=O)C2(C)CCC(=O)N2Cc2ccc(C)cc2)cc1OC (stereo not drawn)	107	-5	2	-3	0	-1	85
CC(C)[C@H](NS(=O)(=O)c1cccc(Cl)c1)C(=O)OCC(=O)NC(=O)CN1CCCC1=O	96	3	45*	-2	-2	39	100
CCCN1CCN(S(=O)(=O)c2c(C)[nH]c(C)c2C(=O)N2CCCCC2)CC1	100	24	0	5	-2	x	x
O=C(Cc1ccc(F)cc1)Nc1nc(-c2ccc(F)c(F)c2)cs1	98	1	0	8	x	x	x
Cc1cc(C)cc(NC(=S)/C(=C(\[O-])c2ccc(Cl)s2)[n+]2cccc(C)c2)c1	126	12	2	18	11	x	x
CS(=O)(=O)N(Cc1ccccc1)c1ccc(C(=O)Nc2ccccc2C(=O)O)cc1	107	98	51*	-6	-1	-3	96
Cc1cc(C)cc(OCC(=O)O/N=C(\N)c2cccnc2)c1	110	-16	x	x	x	x	x
Cc1cccc(N2C(=O)/C(=C/c3cccnc3)SC2=S)c1	104	4	0	3	-10	x	x
O=C(c1ccco1)N(CCCN1CCOCC1)c1nc(-c2ccc(Cl)cc2)cs1	110	-3	2	14	-4	1	103
CC(C)CCNC(=O)c1ccc(-n2cnc3cccnc32)cc1	94	-5	45*	6	20	-1	98
Cc1cc(N2CCOCC2)ccc1/C=C1\NC(=O)N(CC(=O)Nc2ccccc2C)C1=O	x	16	0	-2	8	2	100
